The values that follow come from PubChem BioAssay.

Test [1] is described as follows: antimalarial activity against Dd2 strain (AID 2302;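 active means growth inhibition above 50% at the single 2 µM test dose, taken to imply half-maximal potency below 2 µM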;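 further: 0% = DMSO untreated growth and 100% = chloroquine plus artemisinin killed control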). As to conditions: P. falciparum Dd2 in RBCs, LDH growth readout, 72 h; at 2 µM; active compounds read high.
Test [2] is described as follows: human hepatoma cell viability loss – ATP luminescence, cytotoxicity control for P. falciparum antimalarial project, primary screen (AID 2303;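 active means inhibition above 50%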;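 further: 0% = DMSO wells and 100% = digitonin-killed cells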). The note with it: HepG2 viability, 24-48 h, at 10 µM, active compounds read high.
For test [3], the target named is L-lactate dehydrogenase (Plasmodium falciparum (isolate CDC / Honduras)) (UniProt Q27743). The test is described as follows: PfLDH activity inhibition – cell lysate, 3D7 strain, counter-screen for P. falciparum growth inhibition project (AID 2304).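 Further: 0% = vehicle and 100% = reference inhibitor.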 As to conditions: P. falciparum 3D7 crude extract, LDH APAD/NBT absorbance; at 2 µM; active compounds read high. Background: The purpose of a counterscreen is to sort out artefacts and off-target activity.

Test [4] can be described thus: inhibition of 3D7 malaria parasite growth – strain 3D7 (AID 2306).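 Further: 0% = DMSO wells and 100% = chloroquine plus artemisinin control wells.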 The note with it: P. falciparum 3D7 erythrocytic growth, LDH absorbance, 72 h; at 2 µM; active compounds read high.
Test [5] deals with Calcium-dependent protein kinase 1 (Plasmodium falciparum (isolate 3D7)) (UniProt P62344). The test is described as follows: PfCDPK1 kinase inhibitors, biochemical, TCAMS library (AID 1159585; cut-off not given, nearly all actives have IC50 up to about 0.98 µM;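 further: inhibitors leave more ATP so luminescence rises with inhibition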). As to conditions: recombinant PfCDPK1, Kinase-Glo ATP depletion luminescence.
In test [6] the target is Plasmodium falciparum protein kinase 6 (PK6, PF3D7_1337100) (UniProt Q8IDW1). The experiment in a line: PfPK6 kinase inhibitors, biochemical, TCAMS library (AID 1159586). As to conditions: recombinant PfPK6, Kinase-Glo ATP depletion luminescence. In general terms: Kinase-Glo reads ATP consumption through a luciferase reaction.
Test [7] deals with Protein kinase 7 (PK7), Plasmodium falciparum 3D7 (PF3D7_0213400) (UniProt Q7YTF7). The test is described as follows: inhibition of Plasmodium PK7 catalytic activity – biochemical, TCAMS antimalarial set, Kinase-Glo luminescence (AID 1159587). As to conditions: recombinant PfPK7, Kinase-Glo ATP depletion luminescence.
The target of test [8] is Calcium-dependent protein kinase 4 (Plasmodium falciparum (isolate 3D7)) (UniProt Q8IBS5). The test is described as follows: PfCDPK4 kinase inhibitors, biochemical, TCAMS library (AID 1159588; cut-off not given, nearly all actives have IC50 up to about 0.91 µM). The note with it: recombinant PfCDPK4, Kinase-Glo ATP depletion luminescence.

Values without a mark were called inactive. For part of these data: Entries with a potency or affinity are not part of this list. Activity calls are given as the source filed them. Unless noted, how the calls were made is not given here.

Chain of Calcium-dependent protein kinase 4 (Plasmodium falciparum (isolate 3D7)) (Q8IBS5 whole entry, looked up): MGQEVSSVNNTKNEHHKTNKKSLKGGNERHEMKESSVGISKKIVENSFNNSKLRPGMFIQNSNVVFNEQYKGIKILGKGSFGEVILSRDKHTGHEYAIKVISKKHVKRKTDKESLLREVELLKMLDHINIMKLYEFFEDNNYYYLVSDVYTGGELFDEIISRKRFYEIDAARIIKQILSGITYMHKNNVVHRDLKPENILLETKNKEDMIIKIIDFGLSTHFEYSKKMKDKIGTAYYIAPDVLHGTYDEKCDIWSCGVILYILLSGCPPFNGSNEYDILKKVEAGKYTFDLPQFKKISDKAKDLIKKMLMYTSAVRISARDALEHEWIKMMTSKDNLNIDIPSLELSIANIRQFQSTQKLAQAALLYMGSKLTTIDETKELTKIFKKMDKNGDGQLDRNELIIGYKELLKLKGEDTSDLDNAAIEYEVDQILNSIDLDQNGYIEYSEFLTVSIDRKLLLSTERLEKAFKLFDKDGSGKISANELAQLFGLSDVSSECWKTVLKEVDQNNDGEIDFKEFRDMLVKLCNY
Chain of L-lactate dehydrogenase (Plasmodium falciparum (isolate CDC / Honduras)) (Q27743 whole entry, looked up): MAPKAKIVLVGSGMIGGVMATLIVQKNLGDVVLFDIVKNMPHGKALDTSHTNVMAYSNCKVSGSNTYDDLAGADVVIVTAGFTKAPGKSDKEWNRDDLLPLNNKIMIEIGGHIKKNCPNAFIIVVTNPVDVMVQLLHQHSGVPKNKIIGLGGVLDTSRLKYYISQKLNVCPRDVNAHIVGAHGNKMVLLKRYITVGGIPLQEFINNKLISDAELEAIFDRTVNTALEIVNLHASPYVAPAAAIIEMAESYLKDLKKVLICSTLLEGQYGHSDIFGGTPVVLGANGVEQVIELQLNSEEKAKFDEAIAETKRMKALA
Chain of Calcium-dependent protein kinase 1 (Plasmodium falciparum (isolate 3D7)) (P62344 whole entry, looked up): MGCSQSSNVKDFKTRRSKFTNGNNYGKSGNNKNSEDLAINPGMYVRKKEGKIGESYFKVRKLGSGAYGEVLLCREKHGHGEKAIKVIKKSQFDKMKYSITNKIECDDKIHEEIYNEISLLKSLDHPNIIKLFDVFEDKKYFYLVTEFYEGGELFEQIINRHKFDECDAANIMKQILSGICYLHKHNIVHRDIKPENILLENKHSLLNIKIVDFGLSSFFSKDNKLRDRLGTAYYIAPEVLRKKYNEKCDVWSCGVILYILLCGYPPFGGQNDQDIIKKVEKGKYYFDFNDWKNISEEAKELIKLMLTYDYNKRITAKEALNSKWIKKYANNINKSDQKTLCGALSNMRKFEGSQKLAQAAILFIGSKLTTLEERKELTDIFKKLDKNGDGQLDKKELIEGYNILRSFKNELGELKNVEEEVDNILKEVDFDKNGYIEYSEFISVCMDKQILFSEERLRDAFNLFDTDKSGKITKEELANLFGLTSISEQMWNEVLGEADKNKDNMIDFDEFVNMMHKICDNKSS
Chain of Protein kinase 7 (PK7), Plasmodium falciparum 3D7 (PF3D7_0213400) (Q7YTF7 1-343): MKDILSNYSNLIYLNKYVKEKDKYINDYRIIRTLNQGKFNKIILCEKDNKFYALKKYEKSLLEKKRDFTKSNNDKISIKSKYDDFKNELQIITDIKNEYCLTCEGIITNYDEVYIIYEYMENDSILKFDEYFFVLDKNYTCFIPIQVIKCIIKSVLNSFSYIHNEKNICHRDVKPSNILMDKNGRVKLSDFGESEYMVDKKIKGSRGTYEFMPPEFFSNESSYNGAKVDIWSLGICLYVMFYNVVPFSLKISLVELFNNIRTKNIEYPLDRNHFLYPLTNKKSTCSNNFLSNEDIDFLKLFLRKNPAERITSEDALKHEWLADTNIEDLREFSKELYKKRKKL
Chain of Plasmodium falciparum protein kinase 6 (PK6, PF3D7_1337100) (Q8IDW1 1-305): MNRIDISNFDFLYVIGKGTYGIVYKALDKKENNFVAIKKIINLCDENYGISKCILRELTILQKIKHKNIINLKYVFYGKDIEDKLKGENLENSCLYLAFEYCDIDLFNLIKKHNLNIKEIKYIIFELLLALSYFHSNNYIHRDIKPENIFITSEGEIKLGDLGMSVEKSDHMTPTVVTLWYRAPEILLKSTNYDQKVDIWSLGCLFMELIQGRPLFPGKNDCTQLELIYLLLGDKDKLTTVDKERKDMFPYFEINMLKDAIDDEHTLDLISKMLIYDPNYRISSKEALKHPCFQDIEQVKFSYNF

For orientation: inhibition means the change of the read-out against control, counted positive when it falls. `Cc1cc(NCCc2ccccc2)nc(/N=C(\N)Nc2cccc([N+](=O)[O-])c2)n1`: the growth inhibition in test [1] is 101% (active); in test [4], 102% (active). The results for the inhibition in test [2] and in test [3] were 21% and -2%, respectively. Further, the result in test [5], in test [6], in test [7] and in test [8] was inactive.
Regarding `CC(C)(C)c1ccc(CN2CCC(CNC(=O)c3cc(-c4ccccc4)nc4ccccc34)CC2)cc1`, the growth inhibition in test [1] is 36%; in test [4] it was 89% (active). Also, the inhibition in test [2] is 33%; in test [3], -1%. For the same compound, the outcome in test [5], in test [6], in test [7] and in test [8] was inactive.
`O=C(CCc1cnc[nH]1)Nc1cccc(-c2ccc(-c3nc4ccccc4[nH]3)cc2)c1`: the results for the growth inhibition in test [1] and in test [4] were 60% (active) and 100% (active), respectively. Also, the results for the inhibition in test [2] and in test [3] were 24% and 1%, respectively. The result in test [5], in test [6], in test [7] and in test [8] was inactive.
